Common to all, as to settings: mRNA level, 48 h; actives raise or lower the signal
Read-out in test [1]: Early growth response protein 1 (EGR1) transcription factor, EGR1 (gene 1958)
As to the kind of experiment: LTEA_HepaRG_EGR1: Life Technologies and Expression Analysis (LTEA) Assay for Early growth response protein 1 (EGR1) transcription factor using HepaRG (AID 2283490). The essentials: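 Read-out is EGR1 mRNA level by qRT-PCR, normalized to three housekeeping genes and analysed for gain or loss of signal against 0.5% DMSO. Source cells: human HepaRG, treated 48 h at up to 100 uM in half-log dilutions.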

Read-out in test [2]: Ezrin (EZR), EZR (gene 7430)
Description: LTEA_HepaRG_EZR: Life Technologies and Expression Analysis (LTEA) Assay for Ezrin (EZR) using HepaRG (AID 2283491). In a few lines: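 HepaRG, 48 h chemical exposure, 8-pt half-log series from 100 uM, 0.5% DMSO vehicle, duplicates. Read-out: EZR mRNA by TaqMan qRT-PCR (Fluidigm array), housekeeping-normalized; bidirectional curve fit vs DMSO baseline.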

Read-out in test [3]: Cytochrome P450 3A7 (Homo sapiens) (UniProt P24462)
As to the kind of experiment: LTEA_HepaRG_CYP3A7: Life Technologies and Expression Analysis (LTEA) Assay for CYP3A7 using HepaRG (AID 2283492). The essentials:
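Differentiated HepaRG cells in serum-free induction medium exposed 48 h in duplicate to 8-point half-log series from 100 uM top in 0.5% DMSO. CYP3A7 mRNA by qRT-PCR, normalized to ACTB/GAPDH/POLR2A, bidirectional fit versus DMSO.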

Read-out in test [4]: CYP3A5 (gene 1577)
As to the kind of experiment: LTEA_HepaRG_CYP3A5: Life Technologies and Expression Analysis (LTEA) Assay for CYP3A5 using HepaRG (AID 2283493). In a few lines: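 HepaRG plated 48 h, switched to serum-free induction medium, chemicals added 48 h (max 100 uM, half-log, 0.5% DMSO). RNA isolated; CYP3A5 by TaqMan qRT-PCR. Gain/loss vs DMSO.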

Read-out in test [5]: Fatty Acid-Binding Protein 1 (FABP1), FABP1 (gene 2168)
Description: LTEA_HepaRG_FABP1: Life Technologies and Expression Analysis (LTEA) Assay for Fatty Acid-Binding Protein 1 (FABP1) using HepaRG (AID 2283494). In a few lines: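 HepaRG, 48 h post-plating switched to serum-free induction medium, then dosed 48 h (duplicate, 8 pts, ≤100 uM, 0.5% DMSO). RNA → Fluidigm TaqMan qRT-PCR, FABP1 normed to ACTB/GAPDH/POLR2A. Bidirectional curve fit vs DMSO.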

Read-out in test [6]: Cytochrome P450 4A22 (Homo sapiens) (UniProt Q5TCH4)
Description: LTEA_HepaRG_CYP4A22: Life Technologies and Expression Analysis (LTEA) Assay for Cytochrome P450 4A22 (CYP4A22) using HepaRG (AID 2283495). The essentials: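 Differentiated HepaRG cells in serum-free induction medium exposed 48 h in duplicate to eight half-log concentrations up to 100 uM in 0.5% DMSO. CYP4A22 mRNA quantified by TaqMan qRT-PCR, normalized to ACTB, GAPDH and POLR2A; bidirectional fit versus DMSO.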

Read-out in test [7]: Cytochrome P450 7A1 (Homo sapiens) (UniProt P22680)
As to the kind of experiment: LTEA_HepaRG_CYP7A1: Life Technologies and Expression Analysis (LTEA) Assay for Cytochrome P450 7A1 (CYP7A1) using HepaRG (AID 2283496). The essentials:
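HepaRG cells plated 48 h, then switched to serum-free induction medium and exposed in duplicate for 48 h to 8-point half-log series from 100 uM in 0.5% DMSO. CYP7A1 mRNA by qRT-PCR (TaqMan), normalized to ACTB/GAPDH/POLR2A; bidirectional fit versus DMSO.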

Read-out in test [8]: Glutathione S-Transferase (GSTA2), GSTA2 (gene 2939)
As to the kind of experiment: LTEA_HepaRG_GSTA2: Life Technologies and Expression Analysis (LTEA) Assay for Glutathione S-Transferase (GSTA2) using HepaRG (AID 2283497). In a few lines: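 HepaRG, 48 h dosing, 8-pt half-log CRC from 100 uM, 0.5% DMSO vehicle, n=2; RNA → Fluidigm TaqMan qRT-PCR; GSTA2 vs ACTB/GAPDH/POLR2A; gain/loss fit vs DMSO.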

Read-out in test [9]: Glutamate-cysteine ligase catalytic (GCLC), GCLC (gene 2729)
Description: LTEA_HepaRG_GCLC: Life Technologies and Expression Analysis (LTEA) Assay for Glutamate-cysteine ligase catalytic (GCLC) using HepaRG (AID 2283498). The essentials: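 Read-out is GCLC transcript level by Fluidigm-based TaqMan qRT-PCR, normalized to three housekeeping genes and fitted in both directions relative to 0.5% DMSO. Human HepaRG cells received chemicals for 48 h, up to 100 uM.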

Read-out in test [10]: growth arrest and DNA damage 45 (GADD45G), GADD45G (gene 10912)
As to the kind of experiment: LTEA_HepaRG_GADD45G: Life Technologies and Expression Analysis (LTEA) Assay for growth arrest and DNA damage 45 (GADD45G) using HepaRG (AID 2283499). In a few lines: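 Differentiated human HepaRG cells, 48 h post-plating, exposed 48 h in serum-free induction medium to 8 half-log concentrations (top 100 uM, 0.5% DMSO) in duplicate. GADD45G mRNA measured by Fluidigm TaqMan qRT-PCR, normalized to ACTB, GAPDH, POLR2A; bidirectional fit versus DMSO.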

Read-out in test [11]: Glutamate-cysteine ligase regulatory (GCLM), GCLM (gene 2730)
As to the kind of experiment: LTEA_HepaRG_GCLM: Life Technologies and Expression Analysis (LTEA) Assay for Glutamate-cysteine ligase regulatory (GCLM) using HepaRG (AID 2283500). In a few lines:
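Cells were plated, cultured 48 h, switched to serum-free induction medium, then dosed in duplicate for 48 h at eight half-log concentrations up to 100 uM. RNA was then profiled by qRT-PCR; gain or loss versus DMSO was fitted.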

Read-out in test [12]: Glutathione S-transferase M3 (GSTM3), GSTM3 (gene 2947)
Description: LTEA_HepaRG_GSTM3: Life Technologies and Expression Analysis (LTEA) Assay for Glutathione S-transferase M3 (GSTM3) using HepaRG (AID 2283501). The essentials: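 Differentiated human HepaRG cells were exposed in duplicate for 48 h in serum-free induction medium, 8 points from 100 uM top in half-log steps, 0.5% DMSO. GSTM3 mRNA was measured by TaqMan qRT-PCR, normalized to ACTB, GAPDH and POLR2A; bidirectional fit versus DMSO.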

Read-out in test [13]: Heat shock 70 kDa protein 1 (HSPA1A), gene 3303
As to the kind of experiment: LTEA_HepaRG_HSPA1A: Life Technologies and Expression Analysis (LTEA) Assay for Heat shock 70 kDa protein 1 (HSPA1A) using HepaRG (AID 2283502). The essentials: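 Readout is HSPA1A transcript level by microfluidic qRT-PCR, normalized to three housekeeping genes and analysed for gain or loss of signal relative to 0.5% DMSO. Human HepaRG cultures received test chemicals for 48 h at up to 100 uM.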

Read-out in test [14]: Hypoxia-inducible factor 1-alpha (Homo sapiens) (UniProt Q16665)
As to the kind of experiment: LTEA_HepaRG_HIF1A: Life Technologies and Expression Analysis (LTEA) Assay for Hypoxia-inducible factor 1 (HIF1A) Trancription factor using HepaRG (AID 2283503). The essentials:
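Differentiated HepaRG cells in serum-free induction medium exposed 48 h, in duplicate, to 8-point half-log series from 100 uM in 0.5% DMSO. HIF1A mRNA measured by TaqMan qRT-PCR, normalized to ACTB/GAPDH/POLR2A, fitted bidirectionally versus DMSO.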

Read-out in test [15]: 3-Hydroxy-3-Methylglutaryl-CoA Synthase 2 (HMGCS2), HMGCS2 (gene 3158)
As to the kind of experiment: LTEA_HepaRG_HMGCS2: Life Technologies and Expression Analysis (LTEA) Assay for 3-Hydroxy-3-Methylglutaryl-CoA Synthase 2 (HMGCS2) using HepaRG (AID 2283504). In a few lines:
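Human HepaRG cells in serum-free induction medium were exposed in duplicate for 48 h to 8-point half-log series from 100 uM top in 0.5% DMSO. HMGCS2 mRNA measured by TaqMan qRT-PCR, normalised to ACTB, GAPDH, POLR2A; bidirectional fit versus DMSO.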

Read-out in test [16]: HGF (gene 3082)
As to the kind of experiment: LTEA_HepaRG_HGF: Life Technologies and Expression Analysis (LTEA) Assay for Hepatocyte Growth Facto (HGF) using HepaRG (AID 2283505). In a few lines:
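Differentiated HepaRG cells in serum-free induction medium exposed 48 h in duplicate, 8 half-log concentrations from 100 uM in 0.5% DMSO. HGF mRNA by qRT-PCR, normalised to ACTB, GAPDH, POLR2A; bidirectional fitting.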

Read-out in test [17]: Insulin Like Growth Factor 1 (IGF1), IGF1 (gene 3479)
Description: LTEA_HepaRG_IGF1: Life Technologies and Expression Analysis (LTEA) Assay for Insulin Like Growth Factor 1 (IGF1) using HepaRG (AID 2283506). The essentials:
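HepaRG, plated 48 h, then switched to serum-free induction media; test chemical 8-pt half-log from 100 uM (0.5% DMSO), duplicate, 48 h. Lysis in RLT, TaqMan qRT-PCR, norm. ACTB/GAPDH/POLR2A. Bidirectional fit vs DMSO.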

Read-out in test [18]: Intercellular Adhesion Molecule 1 (ICAM1), ICAM1 (gene 3383)
Description: LTEA_HepaRG_ICAM1: Life Technologies and Expression Analysis (LTEA) Assay for Intercellular Adhesion Molecule 1 (ICAM1) using HepaRG (AID 2283507). In a few lines:
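Differentiated human HepaRG cells in serum-free induction medium exposed 48 h in duplicate to 8 half-log concentrations (top 100 uM, 0.5% DMSO). ICAM1 mRNA quantified by TaqMan qRT-PCR, normalized to ACTB, GAPDH and POLR2A; bidirectional fitting versus DMSO.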

Read-out in test [19]: Insulin-like growth factor-binding protein 1 (IGFBP1), IGFBP1 (gene 3484)
Description: LTEA_HepaRG_IGFBP1: Life Technologies and Expression Analysis (LTEA) Assay for Insulin-like growth factor-binding protein 1 (IGFBP1) using HepaRG (AID 2283508). In a few lines: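 HepaRG cells, plated 48 h then switched to serum-free induction medium, exposed in duplicate for 48 h to 8-point half-log series from 100 uM in 0.5% DMSO. mRNA measured by qRT-PCR, normalized to ACTB/GAPDH/POLR2A; bidirectional fit versus DMSO.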

Read-out in test [20]: Interleukin 6 (IL6), IL6 (gene 3569)
Description: LTEA_HepaRG_IL6: Life Technologies and Expression Analysis (LTEA) Assay for Interleukin 6 (IL6) using HepaRG (AID 2283509). In a few lines: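 HepaRG, ~100,000 cells/well, 48 h pre-culture; serum-free induction medium; cmpd 8-pt half-log from 100 uM, 0.5% DMSO, duplicate, 48 h. Lysis in RLT, TaqMan qRT-PCR; gain or loss vs DMSO.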

Active and inactive are the calls of the source. How the source made its calls: active means hit-call score of the fitted dose curve at least 0.9, where 1 is the maximum; inactive means score below 0.9.

Cytochrome P450 3A7 (Homo sapiens), sequence (P24462 whole entry, looked up): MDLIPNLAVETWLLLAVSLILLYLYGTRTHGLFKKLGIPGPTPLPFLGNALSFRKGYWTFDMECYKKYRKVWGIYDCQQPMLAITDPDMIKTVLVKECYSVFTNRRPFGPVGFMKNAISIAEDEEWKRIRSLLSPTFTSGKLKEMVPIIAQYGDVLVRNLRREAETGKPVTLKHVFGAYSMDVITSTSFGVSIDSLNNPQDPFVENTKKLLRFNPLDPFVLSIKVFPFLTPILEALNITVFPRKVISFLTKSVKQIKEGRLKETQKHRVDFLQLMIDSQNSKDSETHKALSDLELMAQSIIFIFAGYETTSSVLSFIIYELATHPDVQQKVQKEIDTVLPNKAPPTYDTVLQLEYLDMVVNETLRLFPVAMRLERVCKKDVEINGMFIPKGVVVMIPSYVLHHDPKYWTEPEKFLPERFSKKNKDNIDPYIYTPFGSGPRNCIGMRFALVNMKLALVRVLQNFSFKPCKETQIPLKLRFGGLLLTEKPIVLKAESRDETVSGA
Hypoxia-inducible factor 1-alpha (Homo sapiens), sequence (Q16665 whole entry, looked up): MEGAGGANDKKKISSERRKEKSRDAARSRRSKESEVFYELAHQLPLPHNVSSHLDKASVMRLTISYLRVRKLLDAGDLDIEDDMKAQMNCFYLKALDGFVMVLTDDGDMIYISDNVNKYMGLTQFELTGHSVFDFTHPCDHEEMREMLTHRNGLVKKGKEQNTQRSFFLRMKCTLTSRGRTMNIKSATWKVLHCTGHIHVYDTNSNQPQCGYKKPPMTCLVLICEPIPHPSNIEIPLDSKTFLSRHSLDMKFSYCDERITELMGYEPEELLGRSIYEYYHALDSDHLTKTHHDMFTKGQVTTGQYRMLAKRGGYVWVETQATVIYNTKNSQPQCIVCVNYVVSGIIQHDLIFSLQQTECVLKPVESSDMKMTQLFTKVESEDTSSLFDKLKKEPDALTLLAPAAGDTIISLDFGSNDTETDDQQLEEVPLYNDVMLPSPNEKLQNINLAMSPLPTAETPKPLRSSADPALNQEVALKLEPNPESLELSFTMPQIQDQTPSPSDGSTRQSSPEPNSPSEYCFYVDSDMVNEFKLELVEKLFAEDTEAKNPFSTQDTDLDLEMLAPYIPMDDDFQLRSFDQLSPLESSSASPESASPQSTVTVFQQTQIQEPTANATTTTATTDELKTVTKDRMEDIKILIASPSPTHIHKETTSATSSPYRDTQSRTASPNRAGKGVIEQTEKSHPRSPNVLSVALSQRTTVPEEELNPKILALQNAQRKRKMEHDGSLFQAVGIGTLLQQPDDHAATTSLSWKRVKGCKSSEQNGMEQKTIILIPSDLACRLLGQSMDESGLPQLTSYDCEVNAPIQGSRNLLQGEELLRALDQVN

As for `O=P(O)(O)CCCl`, the result in test [1], in test [2], in test [3], in [4], in [5] and in test [6] was inactive. For the same compound, the compound was classed as inactive in test [7], in [8], in test [9], in test [10], in test [11] and in test [12]. Besides, the result in test [13], in test [14], in test [15], in test [16], in [17] and in [18] was inactive. Moreover, the compound was classed as inactive in [19] and in test [20].
For `O=C1C2CC=CCC2C(=O)N1SC(Cl)(Cl)Cl` (stereo not given), the outcome in test [1], in [2], in [3], in [4], in test [5] and in [6] was inactive. The result in [7], in test [8], in [9], in test [10], in test [11] and in test [12] was inactive. Further, the compound was classed as inactive in test [13], in test [14], in test [15], in test [16], in test [17] and in test [18]. In addition, the compound was called inactive in [20]. In addition, the AC50 in test [19] was 20.2 µM (active).
Regarding `CS(=O)(=O)c1cc(C(F)(F)F)ccc1C(=O)c1cnoc1C1CC1`, the compound was called inactive in test [1], in test [2], in test [3], in test [4], in [5] and in [6]. Besides, the result in test [7], in test [8], in test [9], in test [10], in [11] and in test [12] was inactive. Further, the compound was classed as inactive in test [13], in test [14], in test [15], in test [16], in test [17] and in test [18]. Further, the compound was called inactive in test [19] and in [20].

(Values after PubChem BioAssay (EPA / NIEHS).)
